Most compounds without a hit are left out; they make up all but 1.5% or so of the library.
APEX1 inh: inhibitors of human APE1 endonuclease; P27695; 350,000 compounds, 0.35% hits; recombinant APE1, TAMRA/BHQ-2 abasic DNA cleavage fluorescence; Potency, µM (highest dose often 65.8 µM), inactives show top-dose activity change, negative = inhibition, actives largely listed as inhibitors;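 note: potency is the fitted concentration of half-maximal effect; plate controls were vehicle for no effect and reference inhibitor for full effect; nearly all actives have a fitted effect of over 55% in size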
Target sequence (P27695 whole entry, looked up): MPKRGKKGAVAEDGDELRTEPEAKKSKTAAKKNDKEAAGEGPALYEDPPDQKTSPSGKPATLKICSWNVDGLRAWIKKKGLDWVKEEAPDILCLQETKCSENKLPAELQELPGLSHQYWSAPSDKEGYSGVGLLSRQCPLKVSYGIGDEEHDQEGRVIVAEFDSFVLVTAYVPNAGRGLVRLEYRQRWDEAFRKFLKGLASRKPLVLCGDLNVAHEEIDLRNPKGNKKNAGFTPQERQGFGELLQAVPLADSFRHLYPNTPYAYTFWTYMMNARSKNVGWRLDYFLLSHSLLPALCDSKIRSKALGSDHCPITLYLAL
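APE1 at 0.75 nM final was preincubated with compound 15 min at room temperature, then 50 nM double-stranded THF abasic-site substrate (5'-TAMRA/3'-BHQ-2) was added. Fluorescence (ex 525/em 598 nm) was read kinetically; third-minus-first read gave activity.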
RECQ1 helicase: RECQ1 (human) helicase inhibition; RECQ1 DNA unwinding, red fluorescence kinetic read; Potency, µM (top dose mostly 57.3 µM), without a hit: at the highest dose activity, negative = inhibition, actives largely listed as inhibitors; 240,000 compounds, 0.54% hits; AID 2549;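 note: potency is the fitted concentration of half-maximal effect; plate controls were vehicle for no effect and no enzyme for full effect; nearly all actives have a fitted effect of over 30% in size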
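RECQ1T1 50 nM; forked duplex (20 bp + 30-nt ss tails) 200 nM, ATP 2 mM final; pH 8.0, 2 mM MgCl2, 2.5 ug/ml poly(dI-dC); 15 min compound preincubation; discontinuous kinetic read over 2 h at RT.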
WRN inhibitor: blocks human WRN helicase; Q14191; WRN helicase unwinding, fluorescent forked duplex, kinetic; Potency, µM (doses to about 114 µM), for inactives: at the top dose activity change, negative = inhibition, most hits filed as inhibitors; 360,000 compounds, 0.46% hits; note: potency is the fitted concentration of half-maximal effect; % is set by controls: 0 for no effect and ±100 for the full control effect; nearly all actives have a fitted effect of over 55% in size
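WRN at 20 nM final was preincubated with compound for 15 min at room temperature; reaction started with 100 nM forked duplex oligonucleotide carrying fluorophore and quencher plus 2 mM ATP (final). Unwinding followed kinetically by red fluorescence (ex 525/em 598 nm).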
BLM inh: inhibitors of human Bloom syndrome helicase BLM. P54132. recombinant BLM DNA unwinding, fluorescence dequenching. Potency, µM (doses to about 56.1 µM), without a hit: at the top dose activity change, negative = inhibition, usual class: inhibitors. 350,000 compounds, 0.2% hits. AID 2528;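 note: potency is the fitted concentration of half-maximal effect; plate controls were vehicle for no effect and no enzyme for full effect; nearly all actives have a fitted effect of over 35% in size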
FEN1 inh-1: blocks human flap endonuclease 1; P39748; Recombinant FEN1 flap cleavage, fluorescence, 15 min; Potency, µM (top dose mostly 114 µM), for inactives: top-dose activity change, negative = inhibition, hits mostly inhibitors; 390,000 compounds, 0.35% hits; AID 588795; note: potency is the fitted concentration of half-maximal effect; % is set by controls: 0 for no effect and ±100 for the full control effect; nearly all actives have a fitted effect of over 65% in size
Target sequence (P39748 whole entry, looked up): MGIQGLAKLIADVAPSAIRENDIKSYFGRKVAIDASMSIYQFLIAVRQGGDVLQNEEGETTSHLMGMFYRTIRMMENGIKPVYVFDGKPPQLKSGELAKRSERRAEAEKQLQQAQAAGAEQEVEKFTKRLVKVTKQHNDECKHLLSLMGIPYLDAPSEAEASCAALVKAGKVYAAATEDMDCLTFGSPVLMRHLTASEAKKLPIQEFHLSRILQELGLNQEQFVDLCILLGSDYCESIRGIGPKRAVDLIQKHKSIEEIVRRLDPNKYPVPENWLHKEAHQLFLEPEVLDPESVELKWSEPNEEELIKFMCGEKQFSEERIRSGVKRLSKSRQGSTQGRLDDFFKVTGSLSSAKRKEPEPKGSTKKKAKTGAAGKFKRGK
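Compounds are tested as a concentration series against 10 nM FEN1; after a 15 min room-temperature preincubation, 50 nM substrate starts cleavage, with plate reads at 0 and 15 min. Normalized responses are fitted by a Hill equation.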
PI5P4Ka inh: inhibitors of human PI5P4K alpha; AID 652105; PI5P4Kalpha enzyme, ADP-Glo luminescence, 60 min; active compounds read low; P48426; max response, %; 330,000 compounds, 1.2% hits; active = max response of -50% or lower; inconclusive = between -30% and -50%; inactive = -30% or higher; note: value at the top dose of about 77 µM; % is set by controls: 0 for no effect and ±100 for the full control effect
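Compounds were pin-transferred onto PI5P4Kalpha and substrate in HEPES pH 7.4 buffer with EGTA, CHAPS and 5% DMSO. ATP (5 microM final) started the reaction, which ran 60 minutes at room temperature before ADP-Glo detection.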
FEN1 inh-2: confirmation of human FEN1 inhibitors; FEN1 flap cleavage, TAMRA/BHQ2 fluorogenic DNA substrate; Potency, µM, usual class: inhibitors; shares compounds with FEN1 inh-1; AID 720498; 880 compounds, 79% hits; note: potency is the fitted concentration of half-maximal effect; nearly all actives have a fitted effect of over 60% in size
The depositor's hits bear a star; i = inactive; u = inconclusive; x = no result given; [ ] = dose if it differs, or a comment. Unless noted, calls come from the whole dose curve; as a rule, active = well fitted curve in the direction sought with a large enough effect; inconclusive = small, poorly fitted or top-dose-only effect, or another doubt; inactive = no such curve, though single readings can be large; an effect the other way counts as inactive or inconclusive.

SMILES	APEX1 inh	RECQ1 helicase	WRN inhibitor	BLM inh	FEN1 inh-1	PI5P4Ka inh	FEN1 inh-2
COc1cc(C(=O)NC2CCN(C)CC2)ccc1Nc1ncc2c(n1)N(C1CCCCC1)CCC(=O)N2C	x	x	-23%	x	u	-3	38*
CN(C)CCCNC(=O)c1ccc(-c2cc(O)c3ncccc3c2)cc1	-27%	x	x	x	50µM*	x	u
Cc1c(C(=O)O)cccc1-c1ccc(/C=C2/NC(=O)N(c3ccccc3)C2=O)o1	u	i	-19%	1%	3%	1	x
O=C(COC(=O)c1ccc([N+](=O)[O-])s1)c1ccc[nH]1	u	x	-6%[11.6 µM]	x	-22%	u	3.4*
Clc1ccccc1-c1nnc2sc(-c3ccco3)nn12	5%	-5%	-8%	2%	-10%	-4	x
O=C1c2ccccc2C(=O)N1CCSc1ncn[nH]1	1%	-3%	-2%	3%	3%	-1	x
COCCCNC(=O)c1ccc(Cn2c(=O)c3ccccc3n(CC(=O)Nc3c(C)cccc3C)c2=O)cc1	x	x	x	-10%	2%	x	x
O=C(COC(=O)/C=C/c1cccc(Cl)c1)Nc1cccc(S(=O)(=O)NC2=NCCC2)c1	12%	x	1%	x	-22%	4	x
CN(C)c1ccc(/C=C/c2ccnc3c(Cl)cccc23)cc1	x	x	x	x	-21%	x	x
CN(C)CCNc1ccc2nnn3c4ccc(O)cc4c(=O)c1c23	x	x	23%[11.6 µM]	x	13µM*	-3	8.5*
COc1ccc(-c2nc3c(C(=O)NCCN(C)C)cccc3c3ccccc23)cc1	x	x	56%	x	32µM*	-8	34*
O=C(O)c1ccc(N2C(=O)CSC2=S)cc1	x	x	3%[11.6 µM]	x	-3%	-6	u
c1ccc(CNc2c3ccccc3nc3ccccc23)cc1	-30%	x	u	100%	u	4	11*
COc1ccc(/C=N/NC(=O)c2ccc(C)cc2)cc1CN1CCN(c2ccc(F)cc2)CC1	-4%	-7%	2%	-2%	-8%	-6	x
CCN1/C(=C/c2ccc3cc(C)ccc3[n+]2CC)Sc2cc(C)ccc21	9%	u	50µM*	3%	u	-19	7.6*
CC(C)[C@H](O)CC[C@@H](C)C1CC[C@H]2C3CC=C4C[C@@H](O)CC[C@]4(C)C3CC[C@]12C (some centres not stated)	4%	-10%	x	x	x	x	x
O=C(NNC(=O)c1cc(O)c(O)c(O)c1)NC1CCCCC1	5%	i	-9%[57.1 µM]	-9%	28µM*	-9	u
O=C1c2ccc3c4c(ccc(c24)C(=O)N1NC(=O)C(F)(F)F)CC3	u	u	u	-1%	56µM*	x	60*
CC1CCCCC1NC(=O)COC(=O)c1ccc([N+](=O)[O-])o1 (configuration not stated)	-41%	x	-9%[11.6 µM]	x	-26%	-4	9.5*
CC(C)N1CCc2c(sc(NC(=O)C3CC3)c2-c2nc3ccccc3s2)C1	x	x	x	x	x	x	15*
COc1ccc(C(=O)OCC(=O)NCCCc2ccccc2)cc1[N+](=O)[O-]	4%	i	-4%	2%	-2%	2	x
Cc1cc2oc(=O)c(CC(=O)NCCc3ccccc3F)c(C)c2c2occ(C(C)(C)C)c12	x	x	x	-3%	3%	x	x
CCN(CC)CCNC(=O)c1cc2c(-c3cccc(OC)c3)nn(C)c2s1	-31%	x	52%	123%	u	-4	38*
O=C(O)CN1C(=O)/C(=C\c2cc(Br)ccc2OCc2ccc([N+](=O)[O-])cc2)SC1=S	-26%	x	u	u	u	-71*	85*
Cc1ccc2c(c1)c1c(c(=O)n(-c3cccc(Cl)c3)c(=O)n1C)n2C	x	x	x	0%	0%	x	x
SMILES	APEX1 inh	RECQ1 helicase	WRN inhibitor	BLM inh	FEN1 inh-1	PI5P4Ka inh	FEN1 inh-2
O=c1/c(=C/c2ccco2)sc2nc3cc(Br)cnc3n12	14%	x	x	x	x	x	x
O=C(O)CC12CC3CC(C1)CC(n1ncc(NCc4ccccc4Cl)c(Cl)c1=O)(C3)C2	1%	-2%	1%	-1%	-12%	-3	x
CCc1ccc(/C=C(/C#N)c2nc(-c3ccc(C)cc3)cs2)cc1	x	x	x	-7%	8%	x	x
Cc1c(C)c2cccnc2c2ncccc12	-28%	x	-7%[11.6 µM]	x	16µM*	-3	43*
CCc1ccc(NC(=O)CC2C(=O)N(c3cccc(OC)c3)C(=O)N2C2CCCC2)cc1 (configuration not stated)	x	x	x	-14%	-13%	x	x
Cc1cccc(-c2cc3nc(C)cc(NCCCN(C)C)n3n2)c1	-7%	6%	-6%	-1%	-22%	x	x
O=C(O)c1cc(Cl)ccc1-c1ccc(/C=C/c2cc(C(F)(F)F)[nH]c(=O)n2)o1	-1%	-1%	u	5%	u	-53*	60*
CC1=C(C(=O)OCc2ccccc2)C(c2ccc(Cl)cc2)NC(=O)N1CCCCCC(=O)O (configuration not stated)	5%	13%	0%	0%	-11%	-10	x
C#CCOCCOCCOCCNc1nc(N2CCN(C(=O)CCCCCCCCCCNC(=O)[C@@H](CCSC)n3cc(CCO)nn3)CC2)nc(N2CCN(C(=O)CCCCCCCCCCNC(=O)[C@H](CCC(=O)O)n3cc(CCCCCN)nn3)CC2)n1	0%	x	1%	x	-23%	-16	x
CN(C)c1ccc(NC(=O)CSc2nc3ccsc3c(=O)n2CCCCCC(=O)O)cc1	x	x	x	2%	-20%	x	x
O=C(COC(=O)c1ccc([N+](=O)[O-])o1)NC1CCS(=O)(=O)C1 (configuration not stated)	1%	-8%	-19%[57.1 µM]	4%	u	0	7.6*
COc1ccc(Cn2nnnc2CN(Cc2cc3cc(C)ccc3[nH]c2=O)C2CCCC2)cc1	17%	-8%	-3%	-1%	-16%	x	x
O=C(OCC(=O)c1ccc[nH]1)c1ccc([N+](=O)[O-])cc1	5%	x	-1%	x	-6%	-23	x
Cc1ccc2cc(/C=N/NC(=O)c3ccc(F)cc3)c(Cl)nc2c1	10%	-16%	-7%	-4%	-2%	1	x
O=C(O)c1ccc2cccnc2c1O	-5%	-1%	-28%	-11%	22µM*	-17	7.6*
CCOC(=O)C1=C(COC(=O)c2ccc([N+](=O)[O-])s2)NC(=O)NC1C (configuration not stated)	u	x	25%	x	u	-3	4.3*
CCCCN(CC)CCNC(=O)c1cc2c(-c3ccc(Cl)cc3)nn(C)c2s1	-26%	x	88%	156%	45µM*	8	38*
Cc1cccc(-n2ncc(C(=O)N3CCN(Cc4ccccc4)CC3)c2C2CCN(C(=O)OC(C)(C)C)CC2)c1	x	x	x	-2%	7%	x	x
Nc1ccc2c(c1)C(=O)c1ccccc1-2	x	x	-9%	x	-17%	2	x
O=C(Nc1ccc(N2CCN(C(=O)c3ccccc3)CC2)cc1)c1ccc([N+](=O)[O-])o1	14%	15%	-8%[11.6 µM]	-5%	-1%	-3	27*
O=C(C[n+]1cccc2cccc(O)c21)c1ccc(F)cc1	x	x	x	x	0%	x	x
O=C(COC(=O)c1cc2c(s1)CCCC2)Nc1ccc(Cl)cn1	3%	-4%	0%	-2%	-5%	1	x
Cc1cc(C)nc(/N=C(\N)Nc2ccc3c(c2)OCCO3)n1	-1%	1%	17%[57.1 µM]	283%	79µM*	-8	67*
CCN(C(=O)C(NS(=O)(=O)c1cccc2nsnc12)c1ccccc1)c1ccccc1 (configuration not stated)	x	x	x	-2%	0%	x	x

Bioassay records from PubChem BioAssay.
